This passage reports outcome and AC50 results from PubChem BioAssay (EPA / NIEHS).

Where “and” joins values, the source holds several entries; their conditions need not be identical. Equal values may be shown once. Results filed as inconclusive are left out. Calls of active or inactive are those of the source. Rule for the calls, unless noted: active = hit-call score of the fitted dose curve at least 0.9, where 1 is the maximum; inactive = score below 0.9.

Assay [1] in a line: ATG_PXRE_CIS: Attagene CIS-FACTORIAL HepG2 Assay for human Pregnane X Receptor Element (PXRE) (AID 2282957). To be noted: HepG2 Attagene CIS-FACTORIAL PXRE reporter, mRNA; actives raise or lower the signal. Summed up: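 HepG2 cells transiently transfected with cis-regulated multiple reporter transcription units; endogenous factor activity measured as reporter mRNA 24 h after dosing. RT-PCR, fluorescent primer extension, HpaI digestion, capillary electrophoresis; bidirectional fit versus DMSO baseline.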

Assay [2] in a line: ATG_PPRE_CIS: Attagene CIS-FACTORIAL HepG2 Assay for human Peroxisome Proliferator-activated Response Element (PPRE) (AID 2282958). Particulars: HepG2 PPRE cis-element reporter, Attagene transcription factor profiling; actives raise or lower the signal. Summed up:
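HepG2, transient MRTU transfection (cis promoter elements, endogenous TFs). 24 h dosing. RNA → oligo(dT) RT → PCR → 6-FAM primer extension → HpaI digest → CE. Bidirectional fit vs DMSO.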

Assay [3] is described as follows: ATG_RORE_CIS: Attagene CIS-FACTORIAL HepG2 Assay for human RAR-related Orphan Receptor Element (RORE) (AID 2282959). Particulars: HepG2 Attagene cis-factorial RORE reporter, mRNA; actives raise or lower the signal. Summed up: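 Transient MRTU transfection of human HepG2 liver cells (FuGene 6); 24 h compound exposure; TriZol RNA, oligo(dT) RT, PCR, FAM labeling, HpaI cut, CE fragment analysis. DMSO = negative control/baseline.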

Assay [4] can be described thus: ATG_Sox_CIS: Attagene CIS-FACTORIAL HepG2 Assay for human SRY-box transcription factor (SOX) (AID 2282960). Particulars: HepG2 Attagene cis-factorial SOX reporter, mRNA; actives raise or lower the signal. An outline of the steps:
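Endogenous factor activity in human liver HepG2 cells carrying transfected cis-regulated reporter units. RNA taken 24 h post-dose, reverse-transcribed, PCR-amplified and sized by capillary electrophoresis. Gain or loss of signal fitted relative to DMSO.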

The target of assay [5] is Transcription factor Sp1 (Homo sapiens) (UniProt P08047). Nature of the assay: ATG_Sp1_CIS: Attagene CIS-FACTORIAL HepG2 Assay for human Specificity Protein 1 (Sp1) (AID 2282961). Particulars: HepG2 Sp1 cis-reporter transcription, actives raise or lower the signal. An outline of the steps: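 Transient MRTU-transfected HepG2, 24 h compound exposure. Total RNA → oligo(dT) RT → PCR of reporter → 6-FAM primer extension → HpaI digest → CE. Endpoint fitted both directions vs DMSO.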

Assay [6] is described as follows: ATG_SREBP_CIS: Attagene CIS-FACTORIAL HepG2 Assay for human Sterol Regulatory Element Binding (SREBP) (AID 2282962). Particulars: HepG2 Attagene cis-factorial SREBP reporter, mRNA; actives raise or lower the signal. Summed up:
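Transfected HepG2 (cis-regulated reporter library, endogenous TFs) → compound 24 h → total RNA → oligo(dT) RT → reporter-specific PCR → FAM primer extension, HpaI cut → CE fluorescence. Fit bidirectional vs DMSO.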

Assay [7] concerns the target Signal transducer and activator of transcription 3 (Homo sapiens) (UniProt P40763). The assay is described as follows: ATG_STAT3_CIS: Attagene CIS-FACTORIAL HepG2 Assay for human Signal Transducer and Activator of Transcription 3 (STAT3) (AID 2282963). To be noted: HepG2, Attagene cis-factorial STAT3 reporter transcription; actives raise or lower the signal. An outline of the steps: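 HepG2 cells transiently transfected with multiple cis-element-driven reporter units report endogenous transcription factor activity. After 24 h compound exposure, reporter mRNA is measured by RT-PCR, 6-FAM labelling, HpaI digestion and capillary electrophoresis. Fitted bidirectionally versus DMSO.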

Assay [8] in a line: ATG_TA_CIS: Attagene CIS-FACTORIAL HepG2 Assay for human TA Basal Promoter (AID 2282964). Particulars: HepG2 Attagene CIS-factorial TA basal promoter reporter; actives raise or lower the signal. Summed up:
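Read-out: fluorescent reporter-transcript fragments resolved by capillary electrophoresis after RT-PCR and HpaI digestion. Source: HepG2 cells carrying transiently transfected multi-reporter cis constructs, treated 24 h. Endpoint fitted bidirectionally relative to DMSO.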

Assay [9] can be described thus: ATG_TCF_b_cat_CIS: Attagene CIS-FACTORIAL HepG2 Assay for human T-Cell-Factor with beta-catenin (TCF/b-cat) (AID 2282965). To be noted: HepG2 TCF/beta-catenin cis-reporter transcription, actives raise or lower the signal. Summed up:
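HepG2, transient MRTU transfection, cis-element-driven reporters (endogenous TFs). 24 h compound exposure. Readout: reporter mRNA by RT-PCR + 6-FAM primer extension, HpaI digest, capillary electrophoresis. Gain/loss fit vs DMSO baseline.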

Assay [10] can be described thus: ATG_TAL_CIS: Attagene CIS-FACTORIAL HepG2 Assay for human TAL Basal Promoter (AID 2282966).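 Note: background control endpoint measuring basal TAL promoter reporter mRNA not a specific factor.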 Particulars: HepG2 Attagene cis-factorial TAL promoter reporter; actives raise or lower the signal. An outline of the steps: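 HepG2 cells were transiently transfected with promoter-driven multiplexed reporter units and dosed for 24 h. Reporter mRNA was measured by RT-PCR with capillary electrophoresis fluorescence; bidirectional fits used DMSO as baseline, serving as a background control.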

Assay [11] is described as follows: ATG_TGFb_CIS: Attagene CIS-FACTORIAL HepG2 Assay for human Transforming Growth Factor (TGF) (AID 2282967). To be noted: HepG2 Attagene CIS TGFb reporter, mRNA transcription; actives raise or lower the signal. An outline of the steps:
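Transient MRTU transfection of HepG2 (FuGene 6). Dose 24 h. TriZol RNA, oligo(dT) RT, PCR, 6-FAM primer extension, HpaI cut, CE. Bidirectional fit, DMSO = baseline.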

The nature of assay [12]: ATG_VDRE_CIS: Attagene CIS-FACTORIAL HepG2 Assay for human Vitamin D Receptor Element (VDRE) (AID 2282968). To be noted: HepG2 VDRE cis-reporter transcription, actives raise or lower the signal. An outline of the steps:
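Transiently transfected HepG2 cells carrying cis-regulated reporter transcription units were exposed for 24 h. Reporter mRNA was measured by RT-PCR with fluorescent labelling and capillary electrophoresis, and fitted in both directions against DMSO.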

Assay [13] concerns the target Steroid hormone receptor ERR1 (Homo sapiens) (UniProt P11474). Nature of the assay: ATG_ERRa_TRANS: Attagene TRANS-FACTORIAL HepG2 Assay for human Estrogen-Related Receptor alpha (ERRa) (AID 2282971; active = hit-call score of the fitted dose curve at least 0.9, where 1 is the maximum). Particulars: HepG2 Attagene TRANS reporter, ERRa transactivation. An outline of the steps: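 HepG2 cells transiently transfected with multiplexed GAL4-UAS reporter units reading chimeric ERRa-Gal4 activity; 24 h compound exposure. Reporter mRNA measured by RT-PCR, 6-FAM labelling, HpaI digest and capillary electrophoresis; gain of signal fitted versus DMSO baseline.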

Assay [14] has as its target X-box-binding protein 1 (Homo sapiens) (UniProt P17861). Nature of the assay: ATG_Xbp1_CIS: Attagene CIS-FACTORIAL HepG2 Assay for human X-box Binding Protein 1 (XBP1) (AID 2282972). Particulars: HepG2 XBP1 cis-element reporter, Attagene multiplex; actives raise or lower the signal. Summed up:
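HepG2, transient MRTU transfection (cis-promoter driven), 24 h compound exposure. Total RNA → oligo(dT) RT → PCR → 6-FAM labeling → HpaI cut → CE. Bidirectional fit vs DMSO.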

Assay [15] is described as follows: ATG_M_19_TRANS: Attagene TRANS-FACTORIAL HepG2 Assay for M19 Transcription Factor (Internal Marker) (AID 2282974; active = hit-call score of the fitted dose curve at least 0.9, where 1 is the maximum). To be noted: HepG2 Attagene TRANS-FACTORIAL M19 internal marker reporter. Summed up:
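Fluorescence of 6-FAM-labelled reporter cDNA fragments, separated by capillary electrophoresis, served as the readout. These derived from HepG2 cells carrying transfected GAL4-UAS reporter units after 24 h dosing, with DMSO as negative control.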

Assay [16] concerns the target Estrogen-related receptor gamma (Homo sapiens) (UniProt P62508). Nature of the assay: ATG_ERRg_TRANS: Attagene TRANS-FACTORIAL HepG2 Assay for human Estrogen-Related Receptor gamma (ERRg) (AID 2282977; active = hit-call score of the fitted dose curve at least 0.9, where 1 is the maximum;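 note: hits increase reporter signal over DMSO so potencies reflect activators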). To be noted: HepG2 Attagene TRANS reporter, ERRg transactivation. An outline of the steps: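 Transfect HepG2 with multiple GAL4-UAS reporter transcription units; dose chemicals 24 h; isolate RNA, reverse-transcribe with oligo(dT), PCR-amplify, label with 6-FAM, digest with HpaI; size fragments by capillary electrophoresis. DMSO serves as negative control.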

Assay [17] has as its target Nuclear receptor subfamily 1 group I member 3 (Homo sapiens) (UniProt Q14994). The assay is described as follows: ATG_CAR_TRANS: Attagene TRANS-FACTORIAL HepG2 Assay for human Constitutive Androstane Receptor (CAR) (AID 2282969; active = hit-call score of the fitted dose curve at least 0.9, where 1 is the maximum;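 note: activators raise reporter mRNA above DMSO so AC50 marks induction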). To be noted: HepG2 Attagene TRANS-FACTORIAL CAR reporter. Summed up:
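HepG2 cells transiently transfected with GAL4-UAS reporter units; TRANS format reads activity of exogenous chimeric NR-Gal4 protein. After 24 h dosing, reporter mRNA quantified by RT-PCR, 6-FAM labelling and capillary electrophoresis; gain of signal fitted against DMSO.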

A short description of assay [18]: ATG_GAL4_TRANS: Attagene TRANS-FACTORIAL HepG2 Assay for GAL4 (Internal Marker) (AID 2282976; active = hit-call score of the fitted dose curve at least 0.9, where 1 is the maximum). Particulars: HepG2 Attagene TRANS GAL4 internal marker reporter. An outline of the steps: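 HepG2 cells transiently transfected with multiplexed GAL4-UAS reporter constructs were dosed for 24 h. Reporter mRNA was measured by RT-PCR, 6-FAM primer extension, HpaI digestion and capillary electrophoresis, and gain of signal was fitted relative to DMSO.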

The target in assay [19] is Glucocorticoid receptor (Homo sapiens) (UniProt P04150). The assay is described as follows: ATG_GR_TRANS: Attagene TRANS-FACTORIAL HepG2 Assay for human Glucocorticoid Receptor (GR) (AID 2282978; active = hit-call score of the fitted dose curve at least 0.9, where 1 is the maximum;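 note: activators score as hits since higher reporter transcript over DMSO is fitted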). To be noted: HepG2 Attagene TRANS GR reporter, mRNA transcription. Summed up: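 Fluorescent capillary-electrophoresis quantitation of reporter mRNA is the readout, taken 24 h after dosing human HepG2 cells carrying transiently transfected GAL4-UAS reporter units activated by chimeric NR-GAL4 fusions; activity scored as induction over DMSO.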
Sequence of Glucocorticoid receptor (Homo sapiens) (P04150 whole entry, looked up, the tested form may be a part): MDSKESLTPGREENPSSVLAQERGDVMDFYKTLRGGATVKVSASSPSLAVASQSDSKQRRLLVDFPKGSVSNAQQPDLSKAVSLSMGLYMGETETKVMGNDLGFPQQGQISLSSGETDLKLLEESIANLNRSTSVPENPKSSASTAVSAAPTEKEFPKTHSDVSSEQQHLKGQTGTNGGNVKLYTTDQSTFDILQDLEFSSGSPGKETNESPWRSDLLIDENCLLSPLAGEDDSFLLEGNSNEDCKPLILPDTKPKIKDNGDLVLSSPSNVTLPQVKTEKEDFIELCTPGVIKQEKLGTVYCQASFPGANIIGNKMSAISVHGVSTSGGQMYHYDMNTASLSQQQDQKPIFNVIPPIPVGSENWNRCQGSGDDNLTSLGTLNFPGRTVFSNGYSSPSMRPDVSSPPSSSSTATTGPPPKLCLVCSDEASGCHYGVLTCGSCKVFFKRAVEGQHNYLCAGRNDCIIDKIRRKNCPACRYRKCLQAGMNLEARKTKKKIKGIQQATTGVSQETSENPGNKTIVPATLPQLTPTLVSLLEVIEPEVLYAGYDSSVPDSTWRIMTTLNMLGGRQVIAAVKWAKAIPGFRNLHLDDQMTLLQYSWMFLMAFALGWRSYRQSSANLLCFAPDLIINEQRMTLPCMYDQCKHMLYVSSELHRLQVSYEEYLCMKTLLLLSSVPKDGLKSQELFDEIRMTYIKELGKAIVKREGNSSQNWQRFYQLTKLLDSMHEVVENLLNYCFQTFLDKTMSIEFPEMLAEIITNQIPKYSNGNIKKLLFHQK

Sequence of Signal transducer and activator of transcription 3 (Homo sapiens) (P40763 whole entry, looked up): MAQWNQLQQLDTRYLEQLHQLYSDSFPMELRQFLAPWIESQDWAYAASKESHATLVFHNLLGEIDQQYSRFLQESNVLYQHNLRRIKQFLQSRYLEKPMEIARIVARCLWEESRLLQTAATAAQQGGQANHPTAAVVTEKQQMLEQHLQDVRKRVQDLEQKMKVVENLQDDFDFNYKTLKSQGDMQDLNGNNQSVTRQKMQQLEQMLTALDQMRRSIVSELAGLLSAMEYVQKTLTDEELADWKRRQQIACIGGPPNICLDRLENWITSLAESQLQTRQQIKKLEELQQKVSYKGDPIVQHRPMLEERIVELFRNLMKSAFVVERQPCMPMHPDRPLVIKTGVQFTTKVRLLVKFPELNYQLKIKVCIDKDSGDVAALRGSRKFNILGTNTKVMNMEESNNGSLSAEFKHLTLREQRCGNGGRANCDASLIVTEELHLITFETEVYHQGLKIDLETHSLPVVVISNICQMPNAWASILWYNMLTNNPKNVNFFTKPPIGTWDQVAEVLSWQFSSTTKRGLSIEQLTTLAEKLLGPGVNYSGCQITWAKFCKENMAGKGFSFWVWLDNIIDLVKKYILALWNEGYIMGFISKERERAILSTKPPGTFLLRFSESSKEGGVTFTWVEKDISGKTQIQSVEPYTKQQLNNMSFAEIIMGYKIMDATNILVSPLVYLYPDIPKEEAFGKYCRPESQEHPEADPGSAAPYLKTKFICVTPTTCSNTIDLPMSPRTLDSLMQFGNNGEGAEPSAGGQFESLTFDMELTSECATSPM
Sequence of Transcription factor Sp1 (Homo sapiens) (P08047 whole entry, looked up): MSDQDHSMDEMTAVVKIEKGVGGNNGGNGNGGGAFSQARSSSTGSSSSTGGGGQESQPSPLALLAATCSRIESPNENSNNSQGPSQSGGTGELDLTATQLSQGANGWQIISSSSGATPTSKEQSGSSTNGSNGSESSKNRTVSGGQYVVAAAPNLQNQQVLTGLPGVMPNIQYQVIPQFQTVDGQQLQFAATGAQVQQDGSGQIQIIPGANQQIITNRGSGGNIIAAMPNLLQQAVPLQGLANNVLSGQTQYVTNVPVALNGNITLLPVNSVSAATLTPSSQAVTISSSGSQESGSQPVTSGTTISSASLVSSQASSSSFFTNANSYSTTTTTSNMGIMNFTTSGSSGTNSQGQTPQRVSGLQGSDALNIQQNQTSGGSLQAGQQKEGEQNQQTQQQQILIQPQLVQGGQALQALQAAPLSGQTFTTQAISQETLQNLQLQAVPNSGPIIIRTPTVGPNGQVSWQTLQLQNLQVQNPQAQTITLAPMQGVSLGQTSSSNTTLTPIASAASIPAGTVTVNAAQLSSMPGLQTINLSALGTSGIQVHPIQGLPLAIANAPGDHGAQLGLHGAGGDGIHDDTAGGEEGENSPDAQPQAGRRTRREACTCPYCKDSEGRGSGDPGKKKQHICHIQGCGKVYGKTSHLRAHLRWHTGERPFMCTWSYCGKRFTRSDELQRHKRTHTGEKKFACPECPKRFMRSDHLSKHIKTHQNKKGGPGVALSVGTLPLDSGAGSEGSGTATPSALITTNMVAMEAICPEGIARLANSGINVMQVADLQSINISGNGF
Sequence of Steroid hormone receptor ERR1 (Homo sapiens) (P11474 whole entry, looked up, the tested form may be a part): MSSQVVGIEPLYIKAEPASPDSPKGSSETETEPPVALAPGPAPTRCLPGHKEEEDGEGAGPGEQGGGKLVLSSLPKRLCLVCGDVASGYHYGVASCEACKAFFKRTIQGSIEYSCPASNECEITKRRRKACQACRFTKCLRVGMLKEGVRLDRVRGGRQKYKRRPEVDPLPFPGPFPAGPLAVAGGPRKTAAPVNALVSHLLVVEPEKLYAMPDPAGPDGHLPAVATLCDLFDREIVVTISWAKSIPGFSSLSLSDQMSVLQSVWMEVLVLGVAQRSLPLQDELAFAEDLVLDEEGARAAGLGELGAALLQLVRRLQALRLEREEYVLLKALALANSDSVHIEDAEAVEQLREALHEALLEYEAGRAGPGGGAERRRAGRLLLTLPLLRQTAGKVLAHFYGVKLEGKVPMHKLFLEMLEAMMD
Sequence of X-box-binding protein 1 (Homo sapiens) (P17861 whole entry, looked up): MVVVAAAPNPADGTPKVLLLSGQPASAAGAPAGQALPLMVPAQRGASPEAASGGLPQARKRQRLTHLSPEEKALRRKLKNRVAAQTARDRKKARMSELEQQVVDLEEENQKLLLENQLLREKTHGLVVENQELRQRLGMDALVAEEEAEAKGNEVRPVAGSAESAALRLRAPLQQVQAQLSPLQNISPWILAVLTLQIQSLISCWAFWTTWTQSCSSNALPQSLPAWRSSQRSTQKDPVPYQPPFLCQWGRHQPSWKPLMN
Sequence of Estrogen-related receptor gamma (Homo sapiens) (P62508 whole entry, looked up, the tested form may be a part): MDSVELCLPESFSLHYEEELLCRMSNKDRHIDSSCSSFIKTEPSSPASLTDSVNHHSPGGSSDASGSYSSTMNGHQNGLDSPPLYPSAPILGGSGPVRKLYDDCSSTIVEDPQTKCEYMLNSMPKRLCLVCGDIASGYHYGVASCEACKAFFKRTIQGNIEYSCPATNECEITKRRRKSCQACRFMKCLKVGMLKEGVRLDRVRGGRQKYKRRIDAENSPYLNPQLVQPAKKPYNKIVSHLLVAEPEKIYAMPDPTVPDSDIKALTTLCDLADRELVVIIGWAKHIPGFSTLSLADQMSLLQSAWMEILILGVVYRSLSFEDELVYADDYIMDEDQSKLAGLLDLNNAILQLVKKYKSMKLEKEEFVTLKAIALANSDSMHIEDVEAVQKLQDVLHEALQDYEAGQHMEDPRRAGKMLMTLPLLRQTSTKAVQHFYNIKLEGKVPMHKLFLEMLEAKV
Sequence of Nuclear receptor subfamily 1 group I member 3 (Homo sapiens) (Q14994 whole entry, looked up, the tested form may be a part): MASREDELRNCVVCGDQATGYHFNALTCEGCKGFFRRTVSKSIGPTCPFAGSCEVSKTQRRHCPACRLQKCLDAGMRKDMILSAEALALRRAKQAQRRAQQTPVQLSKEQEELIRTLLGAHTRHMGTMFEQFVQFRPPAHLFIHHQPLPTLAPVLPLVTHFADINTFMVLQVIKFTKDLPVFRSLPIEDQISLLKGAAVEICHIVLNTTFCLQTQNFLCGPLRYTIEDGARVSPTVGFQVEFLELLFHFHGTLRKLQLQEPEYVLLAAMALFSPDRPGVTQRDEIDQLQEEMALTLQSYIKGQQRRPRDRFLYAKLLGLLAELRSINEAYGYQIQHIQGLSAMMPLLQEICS

As to `Brc1ccc(Oc2ccc(Br)cc2Br)cc1`, the outcome in assay [1], in [2], in assay [3], in assay [4], in assay [5] and in [6] was inactive. Further, the result in assay [7], in assay [8], in assay [9], in assay [10], in assay [11] and in assay [12] was inactive. Besides, the compound was classed as inactive in assay [13], in assay [14] and in assay [15].
Broadly, the AC50 is the concentration at which the activity in the assay is half-maximal. As to `COc1ccccc1NC(=O)c1cc2ccccc2cc1O`, the AC50 is 1.63 µM (active) in assay [1]; 100 µM (active) in [4]; 27.7 µM (active) in assay [5]; 55.5 µM (active) in [6]; 123 µM (active) in assay [9]; 6.49 µM (active) in [12]. Besides, the AC50 in assay [14] was 25.8 µM (active). Also, the compound was classed as inactive in assay [2], in assay [3], in [7], in [8], in assay [10] and in assay [11]. In addition, in assay [16], the outcome was inactive.
With `O=S(=O)(O)C(F)(F)C(F)(F)C(F)(F)C(F)(F)C(F)(F)C(F)(F)C(F)(F)C(F)(F)C(F)(F)C(F)(F)F`, the AC50 was 83.7 µM (active) and 40.3 µM (active) in assay [1]; 132 µM (active) and 31.7 µM (active) in [11]. In addition, the outcome in [2], in assay [3], in assay [4], in assay [5], in [6] and in assay [7] was inactive. Besides, the outcome in [8], in [10], in assay [12], in [17], in assay [13] and in assay [14] was inactive. For the same compound, the compound was called inactive in assay [15], in assay [18], in assay [16] and in assay [19].
For the compound `COC(=O)C(F)(F)C(F)(F)C(F)(F)C(F)(F)C(F)(F)F`, the compound was classed as inactive in [1], in [2], in assay [3], in [4], in assay [5] and in [6]. Besides, the call in assay [7], in [8], in assay [9], in [10], in assay [11] and in assay [12] was inactive. In addition, the result in [13], in assay [14] and in [15] was inactive.
